hDAT+cocaine – changed hDAT dopamine uptake under cocaine IC80, either direction, primary screen, cocaine antagonist project, cell-based, LLC-PK1 hDAT, [14C]-dopamine uptake, MLSMR. hit rate 1.3% among 110,000. B-score at 10 µM. LLC-PK1 hDAT cells, [14C]-dopamine uptake with cocaine IC80; actives deviate in either direction. Sodium-dependent dopamine transporter (Homo sapiens), Q01959;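 active = Z score or B-score, a plate-position-corrected score, falls beyond the plate's 99.7% confidence bounds, in either direction; inactive = both scores lie inside the 99.7% bounds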;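 also: scored against the spread of the other compound wells on the same plate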
BAP1 block – inhibitors of BAP1 deubiquitinase, primary screen, biochemical, Ub-AMC fluorescence, kinetic; recombinant BAP1, Ub-AMC hydrolysis fluorescence kinetic; active compounds read low; hit rate 0.48% among 72,000; AID 436, 2006; Ubiquitin carboxyl-terminal hydrolase BAP1 (Homo sapiens), Q92560; calls only at 20 µM;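 active = activity remaining at or below 50% of control, provided the compound also passes the data quality filters; inactive = the rest, including low values that fail the filters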;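 also: 100% = DMSO wells rate and 0% = substrate alone blank rate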
D1 allo mod – D1 CRE-luciferase signal change, two-sided – cell-based, HEK293 D1, dopamine EC30, D1 allosteric modulator project, primary screen | D(1A) dopamine receptor (Homo sapiens), P21728 | dopamine EC30 potentiation; actives deviate in either direction | B-score at 10 µM | hit rate 5.9% among 58,000;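 active = luminescence count or its row- and column-corrected plate score outside the 99.7% band of the plate's sample wells, on either side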
Target sequence (P21728 whole entry, looked up): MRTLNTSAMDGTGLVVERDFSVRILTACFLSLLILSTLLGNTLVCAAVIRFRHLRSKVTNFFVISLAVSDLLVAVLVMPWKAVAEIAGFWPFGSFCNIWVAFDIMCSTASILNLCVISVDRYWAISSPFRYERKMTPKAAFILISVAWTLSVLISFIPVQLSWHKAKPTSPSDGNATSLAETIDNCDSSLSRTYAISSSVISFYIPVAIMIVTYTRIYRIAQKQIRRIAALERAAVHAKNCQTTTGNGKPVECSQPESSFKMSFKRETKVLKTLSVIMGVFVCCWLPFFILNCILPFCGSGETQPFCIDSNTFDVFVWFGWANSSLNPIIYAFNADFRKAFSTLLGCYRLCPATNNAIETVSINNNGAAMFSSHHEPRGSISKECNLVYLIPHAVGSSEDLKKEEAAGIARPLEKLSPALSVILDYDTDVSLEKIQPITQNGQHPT
D1 PAM confirm – D1 receptor positive allosteric modulators, retest, confirmation, cell-based, HEK293 D1, CRE-luciferase, duplicate; shares compounds with D1 allo mod; dopamine EC30 potentiation; active compounds read high; luminescence at 10 µM; hit rate 88% among 2,200;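 active = luminescence in either of two replicates above the same-plate mean plus 3 SD of the low-dose dopamine control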
D1 ag no DA – D1 receptor agonism without dopamine, confirmation, mechanism study for D1 allosteric modulator project, cell-based, HEK293 D1, CRE-luciferase, secondary assay 1 | luminescence, no dopamine; active compounds read high | shares compounds with D1 allo mod | hit rate 0.8% among 1,900 | luminescence at 10 µM; in the data active = luminescence above about 3900
Isoprot counter – isoproterenol response counter-screen activity for D1 modulators; hit rate 63% among 2,200; HEK293 D1 CRE-luciferase, isoproterenol EC30 counter-screen; active compounds read high; luminescence at 10 µM; shares compounds with D1 allo mod; AID 647;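 active = luminescence in either replicate above plate mean of wells with a partly effective reference agonist dose plus 3 SD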;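 also: isoproterenol raises cAMP through native beta-adrenoceptor Gs so signal bypasses D1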
Active calls of the source: *; i = inactive; · = no result shown. The sample as a whole holds a higher share of hits than the screen did.

SMILES	hDAT+cocaine	BAP1 block	D1 allo mod	D1 PAM confirm	D1 ag no DA	Isoprot counter
Clc1ccccc1COc1ccccc1-c1nnco1	0.96	i	-1.3	·	·	·
Cc1ccc(/C=C/C(=O)c2cc(Br)ccc2OC(=O)c2ccco2)cc1	0.81	·	·	·	·	·
CCCCCn1c(N2CCC(Cc3ccccc3)CC2)nc2c1c(=O)[nH]c(=O)n2C	1.6	i	-0.89	·	·	·
O=c1c(F)cn(Cc2ccccc2)c(=O)n1Cc1ccccc1	·	i	·	·	·	·
CCOC(=O)c1c(C2COc3ccccc3O2)csc1N (centres undefined)	0.47	i	9.9*	11276*	1584	3868*
CCOc1nc(-c2ccccc2)ccc1-c1noc(-c2ccncc2)n1	-0.87	i	-0.039	·	·	·
CC(C)Nc1nc(NC(C)C)nc(N(C)C#N)n1	0.49	i	16*	21628*	1804	3796*
Clc1ccc(CON/C=N/c2ncnc3sccc23)cc1	0.25	·	·	·	·	·
CCOC(=O)C1=CN(C)C=C(C(=O)OCC)C1c1ccsc1	-0.57	·	5.8*	4896	1708	3424
COc1cc2c(cc1OC)-c1cc(NCc3ccccn3)nc(=O)n1CC2	0.18	i	5.2*	10588*	1816	4284*
CCCc1nnc2n1N=C(c1ccc(OC)c(OC)c1)CS2	1.6	i	26*	22008*	·	15456*
CCOC(=O)c1sc(NC(=O)CSc2nc(C)cc(C)n2)c(C#N)c1C	-0.17	·	·	·	·	·
Cc1oc2ccc(OC(=O)c3ccc(Br)cc3)cc2c1C(=O)OC(C)C	·	i	·	·	·	·
O=C(OC(C(=O)c1ccccc1)c1ccccc1)c1ccc(Br)c([N+](=O)[O-])c1 (centres undefined)	·	i	·	·	·	·
Cc1ccc(C)c(C(=O)CN2C(=O)c3ccccc3S2(=O)=O)c1	-0.15	·	·	·	·	·
COC(=O)c1c(NC(=O)Cc2cccs2)sc(C)c1C	-0.93	·	15*	11876*	1564	3888*
c1nc(SCc2ccc3c(c2)OCO3)c2c3c(sc2n1)CCCC3	·	i	·	·	·	·
COc1ccc(OC)c(NC(=O)CSc2nc3ccccc3c(=O)n2CCNC(C)=O)c1	-0.81	i	9.7*	9716*	1560	3584
Cc1ccc(C)c(NC(=S)c2ccccn2)c1	1.1	·	·	·	·	·
CCCCOc1cc(C)nc(NCc2ccccc2)n1	0.11	i	10*	5728*	1592	2604
COc1ccc(N2CCN(Cc3nc(N)nc(Nc4ccc(C)c(Cl)c4)n3)CC2)cc1	1	i	0.45	·	·	·
Clc1ccc(C2Oc3ccccc3C3CC(c4ccccc4)=NN32)cc1 (centres undefined)	·	i	·	·	·	·
Oc1ccc(-c2nc3ccc4ccccc4c3c3c2CCCC3)cc1O	·	i	·	·	·	·
CN(C)c1nc(N)nc(CSc2n[nH]c(-c3ccccc3)n2)n1	-0.024	i	7.8*	9244*	1568	3340*
CCOc1ccc(C=Nc2ccc([N+](=O)[O-])cc2)cc1	·	i	·	·	·	·
SMILES	hDAT+cocaine	BAP1 block	D1 allo mod	D1 PAM confirm	D1 ag no DA	Isoprot counter
COc1ccc(CC(=O)N2CC3(C)CC2CC(C)(C)C3)cc1 (centres undefined)	-0.02	·	·	·	·	·
COCCOC(=O)C1=C(N)OC2=C(C(=O)CC(C)(C)C2)C1c1ccccc1[N+](=O)[O-] (centres undefined)	·	i	·	·	·	·
CCOc1ccc(C(=O)NCC(=O)OC(C)C(=O)NCc2ccco2)cc1OCC (centres undefined)	-0.62	i	6*	5900	·	2648*
Cc1cccc(-c2nnc3sc(-c4ccccc4)nn23)c1	0.37	i	7.6*	15580*	1692	3424*
O=C(CSc1nnnn1Cc1ccccc1)c1ccccc1	-1.4	i	4*	5880*	1460	2584
CCC(=O)Nc1nc2n(n1)C(c1ccc(OC)cc1)C=C(c1ccccc1)N2 (centres undefined)	0.38	·	·	·	·	·
CSc1ccccc1NC(=O)c1c(C)noc1C	-0.36	i	-0.59	·	·	·
COc1ccc(C2C(C#N)=C(N)OC3=C2C(=O)CC(C)(C)C3)c(OC)c1OC (centres undefined)	-0.61	i	-4	·	·	·
CCOC(=O)C1C(c2ccccc2)NC(=S)NC1(O)C(F)(F)F (centres undefined)	·	i	·	·	·	·
c1cncc(-c2nc3ccccc3o2)c1	-1.5	i	0.97	·	·	·
Cc1cccc(NC(=O)c2nc[nH]c2C(=O)N[C@@H](Cc2ccccc2)C(=O)OC(C)(C)C)c1	0.81	·	·	·	·	·
COc1ccc(Br)cc1C1C(N2C(=O)c3ccc([N+](=O)[O-])cc3C2=O)C(=O)N1c1ccc(C)cc1C (centres undefined)	·	i	·	·	·	·
CCCc1ccc(O)c(N=Cc2cc([N+](=O)[O-])cc(OC)c2O)c1	·	i	·	·	·	·
CC(C)Sc1nc2c(cnn2-c2ccccc2)c(=O)[nH]1	-1.7	i	15*	15608*	1888	3492*
CCNc1sc(C(=O)c2cccs2)c(N)c1C#N	-0.48	i	18*	22348*	1796	3968*
CCc1ccc(C2C(C#N)=C(N)SC(N)=C2C#N)s1	0.14	i	7.3*	8708*	1568	3044*
CC(=O)N1CCN(c2ccc(NC(=O)c3ccc4c(c3)OCCO4)cc2)CC1	-0.053	i	-0.4	·	·	·
O=C(Nc1cccc2ccccc12)c1cccc(N=Cc2cc(Cl)ccc2O)c1	·	i	·	·	·	·
COCCNC(=O)CCCCCn1c(=S)[nH]c2ccccc2c1=O	0.029	·	·	·	·	·
N#Cc1ccccc1Cn1c(=O)n(Cc2ccc(C(=O)NCc3ccco3)cc2)c(=O)c2sccc21	0.37	i	16*	10644*	1632	3284*
COc1ccc(C2=Nn3c(nnc3-c3ccccc3)SC2)cc1OC	0.0067	i	29*	21404*	·	6152*
CCCc1nnc2n1N=C(c1ccc(-c3cc(Cl)ccc3Cl)o1)CS2	-0.78	i	-0.48	·	·	·
CCn1nc(NC(=O)c2cccnc2)c2cc3cccc(C)c3nc21	1.5	i	-0.73	·	·	·
O=C(c1ccc(S(=O)(=O)N2CCOCC2)cc1)N1CCN(c2ccccc2F)CC1	0.044	i	0.17	·	·	·
CCOc1ccc(C(=O)Nc2ccc(N3CCCC3)cc2)cc1	-0.46	i	-0.06	·	·	·
C/C(Cl)=C\Cn1c(Nc2ccccc2)nc2c1c(=O)n(C)c(=O)n2C	-0.22	i	14*	11964*	·	3828*
O=C(CN1C(=O)c2ccccc2C1=O)Nc1ccc(Br)c(C(=O)c2ccccc2Cl)c1	·	i	·	·	·	·
O=C(CSc1nc2sc3c(c2c(=O)[nH]1)CCCC3)NCCCN1CCOCC1	·	i	·	·	·	·
CCOC(=O)c1c(-c2ccccc2)c2cc([N+](=O)[O-])ccc2[nH]c1=O	·	i	·	·	·	·

Screening results: PubChem, several laboratories
